Compound activity as filed in PubChem.
This is a sample that favours compounds with a hit; in the whole collection about 1.3% have one here.
TRPV1 PAM: HTS Assay for Compounds that Act as Potentiators of the Vanilloid Receptor 1. TRPV1-expressing cells, Fluo-8 calcium influx, capsaicin EC20 potentiation. Transient receptor potential cation channel subfamily V member 1 (Homo sapiens), Q8NER1. potentiation, % at 8.33 µM. hit rate 0.02% among 320,000. AID 540277, 2011; in the data active means potentiation above about 80%; inconclusive means between about 30% and that limit
Target sequence (Q8NER1 whole entry, looked up): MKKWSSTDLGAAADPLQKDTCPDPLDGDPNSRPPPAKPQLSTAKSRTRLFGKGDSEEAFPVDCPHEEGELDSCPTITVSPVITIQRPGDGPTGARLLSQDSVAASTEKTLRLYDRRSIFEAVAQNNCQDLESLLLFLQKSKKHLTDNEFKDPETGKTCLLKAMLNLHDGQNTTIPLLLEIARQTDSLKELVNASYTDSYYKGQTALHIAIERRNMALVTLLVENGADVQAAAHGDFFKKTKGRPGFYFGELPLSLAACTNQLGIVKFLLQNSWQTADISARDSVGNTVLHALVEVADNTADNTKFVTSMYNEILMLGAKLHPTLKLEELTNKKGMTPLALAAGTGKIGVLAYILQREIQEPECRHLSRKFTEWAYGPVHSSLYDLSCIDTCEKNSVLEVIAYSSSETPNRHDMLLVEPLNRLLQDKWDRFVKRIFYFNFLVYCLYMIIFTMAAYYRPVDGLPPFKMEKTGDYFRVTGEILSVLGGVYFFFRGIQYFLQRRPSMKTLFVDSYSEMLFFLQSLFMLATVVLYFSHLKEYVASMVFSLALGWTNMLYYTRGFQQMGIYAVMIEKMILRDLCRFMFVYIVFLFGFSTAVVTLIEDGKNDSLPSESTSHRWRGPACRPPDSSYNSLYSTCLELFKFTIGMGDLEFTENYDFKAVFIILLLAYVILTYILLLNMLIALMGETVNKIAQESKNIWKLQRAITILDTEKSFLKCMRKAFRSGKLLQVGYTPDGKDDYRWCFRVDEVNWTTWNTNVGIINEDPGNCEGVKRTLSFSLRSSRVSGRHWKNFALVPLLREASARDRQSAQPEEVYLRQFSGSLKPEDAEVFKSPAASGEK
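Fluo-8 calcium influx in TRPV1-expressing cells, kinetic read (ex 480/em 520 nm). Compound added and read 3 min for agonist activity, followed by capsaicin at EC20 final and 2 min further read for enhancement.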
KCNH2 WT inh: qHTS for Inhibitors of KCHN2 3.1: Wildtype qHTS | Voltage-gated inwardly rectifying potassium channel KCNH2 (Homo sapiens), Q12809 | activity change, % at 1.84 µM | U2OS, BacMam KCNH2, thallium flux FluxOr; active compounds read low | hit rate 0.37% among 340,000;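 active means maximum activity change below -70%; inconclusive means maximum activity change between -70% and -50%; inactive means maximum activity change above -50%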
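U2OS cells transduced with wild-type KCNH2 virus are loaded with FluxOr dye for 45 min, and thallium flux is measured in kinetic reads before and after stimulation buffer. Rate constants are normalized to DMSO controls.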
TRPV1 ag: HTS Assay for Compounds that Act as Agonists of the Vanilloid Receptor 1 | Transient receptor potential cation channel subfamily V member 1 (Homo sapiens), Q8NER1 | TRPV1-expressing cells, Fluo-8 calcium influx, agonist mode | activation, % at 8.33 µM | hit rate 0.19% among 320,000; in the data active means activation above about 80%; inconclusive means between about 30% and that limit
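Cells expressing TRPV1 were dye-loaded with Fluo-8 and read kinetically: 10 s baseline, 3 min after compound (agonist portion), then 2 min after EC20 capsaicin (allosteric enhancer portion). Calcium-bound dye fluorescence at 480/520 nm.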
KCNH2 3.1 inh: qHTS for Inhibitors of KCHN2 3.1: Mutant qHTS | Potassium voltage-gated channel subfamily H member 2, brain isoform KCNH2 3.1 (human) | U2OS KCNH2 3.1, thallium flux FluxOr; active compounds read low | activity change, % (tested at about 1.8 µM) | hit rate 0.95% among 340,000 | AID 720553, 2013;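 active means maximum activity change below -70%; inconclusive means maximum activity change from -70% to -50%; inactive means maximum activity change above -50%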;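 further: thallium influx rate constant from kinetic fluorescence after stimulation buffer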
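We transduce U2OS cells with the mutant 3.1 virus, culture them overnight, load FluxOr with Red40 quencher for 45 min, then add stimulation buffer and read kinetically for 2 min to derive a normalized rate constant.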
Of the large screens only hits and unclear results are named; the others gave an inactive call.

N#Cc1cnn(-c2cccc(Cl)c2)c1N	KCNH2 3.1 inh -86
COc1ccc(CN2C3CCCC2CC(NC(=O)Nc2cccc(C)c2)C3)cc1 (stereo unspecified)	KCNH2 WT inh -87, KCNH2 3.1 inh -114
COC(=O)c1c(NC(=O)CCCOc2cccc(C)c2)sc2c1C(C(=O)OC)CC2 (stereo unspecified)	none (no result: KCNH2 WT inh, KCNH2 3.1 inh)
CCN(CC)c1ccc(NC(=O)c2ccc3c(c2)OCO3)c(C)c1	TRPV1 ag 82.4
Brc1ccc(-c2ccc(/C=N/Nc3nc(N4CCOCC4)nc(N4CCOCC4)n3)o2)cc1	KCNH2 3.1 inh -95
COc1cccc(C(=O)NC2CC3CCCC(C2)N3Cc2ccc(F)cc2)c1 (stereo unspecified)	none (no result: TRPV1 PAM, TRPV1 ag)
COc1ccc(/C=C/c2c([N+](=O)[O-])c(=O)n(C)c(=O)n2C)cc1OC	KCNH2 3.1 inh -75
CCOc1ccc(CN(CCO)CCO)cc1[N+](=O)[O-]	KCNH2 3.1 inh -76
CCCCc1ccc(NC(=S)N2CCC(O)CC2)cc1	TRPV1 ag 85
Cc1ccc(CN2CC(C(=O)N3CCN(S(=O)(=O)c4cc(C)ccc4C)CC3)CC2=O)cc1 (stereo unspecified)	none
Cc1cc(N2C(=O)c3ccc(C(=O)Nc4ccc(CC(=O)O)cc4)cc3C2=O)no1	none
COc1ccc(C(=S)N2CCN(c3ccccc3C)CC2)cc1OC	none (no result: TRPV1 PAM, TRPV1 ag)
CCN(CC)CCCN(C(=O)c1ccccc1C)c1nc(-c2ccc(OC)cc2)cs1	none
Cc1ccc(-c2csc(N(CCCN(C)C)C(=O)c3ccco3)n2)cc1	none
CC#CC(=O)N1CCC(n2nccc2NC(=O)CCc2ccccc2)CC1	none (no result: TRPV1 PAM, TRPV1 ag)
O=C1Nc2cc(Cl)c(Cl)cc2N(O)N1c1ccc(Cl)c(Cl)c1	KCNH2 3.1 inh -107
CCN1C(=O)[C@H]2[C@@H](c3ccc(-c4cccc(Cl)c4)cc3)N[C@@](C)(C(=O)OC)[C@H]2C1=O	none
CCN(CC(=O)Nc1ccc(OC)cc1)CC(=O)Nc1sc2c(c1C(=O)OC)CCCC2	none
CC(=O)Nc1ccc(C(=O)N/N=C/c2ccc(F)cc2)cc1	none
O=S(=O)(Nc1cc(F)ccc1F)c1cccc2nonc12	none
COc1ccc(CNC(=O)CCNS(=O)(=O)c2ccc(Cl)cc2)cc1	none
Cc1cccc(C)c1Nc1nnc(SCc2cn3cccc(C)c3n2)s1	KCNH2 3.1 inh -179 (no result: KCNH2 WT inh)
Nc1nc(CN2CCN(Cc3ccccc3)CC2)nc(Nc2ccccc2)n1	none
CC1CCN(C(=O)CSc2nc3ccccc3c(=O)n2Cc2ccc3c(c2)OCO3)CC1	TRPV1 ag 82
COc1ccc(NC(=O)COC(=O)CCc2ccc(S(=O)(=O)N3CCOCC3)cc2)cc1OC	none (no result: TRPV1 PAM, TRPV1 ag)
COc1ccc(Cl)cc1NC(=O)CN(C)C(=O)c1cccc2cccnc12	none (no result: TRPV1 PAM, TRPV1 ag)
COc1ccc(S(=O)(=O)N2CCNCC2)cc1	none
COc1ccc(-c2cn(Cc3ccc(C(N)=O)cc3)c(CCN)n2)cc1	none
Cc1c(C(=O)N2CCN(c3ccccc3)CC2)sc2ncnc(N3CCN(c4ccccn4)CC3)c12	none
COc1cc(CCCN2C(=S)NC[C@@H]2Cc2ccccc2)cc(OC)c1OC	none
O=[N+]([O-])c1ccc(N2CCN(C(=S)NCc3ccc(Cl)cc3)CC2)cc1	KCNH2 3.1 inh -93
CCOC(=O)c1ccc(N2C(=O)CC(N3CCN(C/C=C/c4ccccc4)CC3)C2=O)cc1 (stereo unspecified)	KCNH2 WT inh -84, KCNH2 3.1 inh -101
CCN(CC)C(=O)C1=C(C)N(CCC2=CCCCC2)C(=O)C(CC(=O)NCCN2CCOCC2)C1 (stereo unspecified)	none (no result: TRPV1 PAM, TRPV1 ag)
CCCC(C)C(=O)Nc1ncc(S(=O)(=O)c2ccc([N+](=O)[O-])cc2)s1 (stereo unspecified)	KCNH2 WT inh -102, KCNH2 3.1 inh -106
Cn1nc(-c2ccc(Cl)cc2)c2cc(C(=O)N3CCCC3)sc21	KCNH2 WT inh -143.4, KCNH2 3.1 inh -209.2 (no result: TRPV1 PAM, TRPV1 ag)
CCC(C)C(CO)NCCCn1cnc(C(=O)Nc2ccc(C)c(C)c2)n1 (stereo unspecified)	none (no result: TRPV1 PAM, TRPV1 ag)
O=C(CN1CCC(NC(=O)Nc2ccccc2)CC1)Nc1ccc([N+](=O)[O-])cc1	none
COC(=O)c1c(NC(=O)c2ccccc2OC)sc(C(=O)N2CCOCC2)c1C	none
c1ccc(COc2ccc(OCCCCN3CCCCC3)cc2)cc1	KCNH2 3.1 inh -97
CCCCCCNCC(=O)N1CCC(Cc2ccccc2)CC1	KCNH2 3.1 inh -101
Cc1c(C(=O)N2CCN(c3ccc(F)cc3)CC2)sc2ncnc(N3CCN(c4ccccn4)CC3)c12	KCNH2 3.1 inh -76.2
COc1cccc(-c2ccc(NC(=O)C3CCCN(CCCn4nc(C)cc4C)C3)cc2)c1 (stereo unspecified)	KCNH2 3.1 inh -74
O=C(OC1CCOC1=O)C1CCN(S(=O)(=O)c2ccccc2)CC1 (stereo unspecified)	none
O=C(CN1CCN(C(=O)c2cccc(-n3cnnn3)c2)CC1)Nc1ccccc1Cl	KCNH2 3.1 inh -73
Cc1cc(C)cc(NC(=S)N2CCC(NC(=O)C3CC3)CC2)c1	KCNH2 WT inh -95.4
CCc1ccc(Nc2nc(N3CCOCC3)nc(N3CCOCC3)n2)cc1	none
CCN(CC)c1ccc(NC(=O)c2cc3ccccc3o2)c(C)c1	TRPV1 ag 82.9
Cc1ncc(C[n+]2csc(CCOC(=O)CC34CC5CC(CC(C5)C3)C4)c2C)c(N)n1	KCNH2 3.1 inh -126.7
COC(=O)Cn1ccc(-c2ccc(Cl)cc2)c(C#N)c1=O	KCNH2 3.1 inh -114
CO/N=C/c1cccn1-c1nccc(OC)c1C#N	KCNH2 WT inh -196, KCNH2 3.1 inh -190
CCOc1cccc2sc(N(CCCN(C)C)C(=O)c3ccc(S(=O)(=O)N(C)c4ccccc4)cc3)nc12	KCNH2 WT inh -106, KCNH2 3.1 inh -85
Cc1ccccc1NC(=O)c1cc2ccccc2o1	TRPV1 ag inconclusive
COc1ccccc1CN(CC(=O)NCc1ccc(F)cc1)C(=O)c1csnn1	KCNH2 3.1 inh -81.9
COc1cccc(-c2nc(CN3CCN(C(=O)c4ccco4)CC3)c(C)o2)c1OC	KCNH2 3.1 inh -90 (no result: TRPV1 PAM, TRPV1 ag)
COc1ccc(CN(C)[C@H]2C[C@H]3c4[nH]c5ccccc5c4CCN3C[C@H]2[C@H](C)O)cc1	KCNH2 3.1 inh -81 (no result: TRPV1 PAM, TRPV1 ag)
CN(Cc1ccccc1)C(=O)c1ncn(C)c1C(=O)N(C)Cc1ccccc1	none (no result: KCNH2 WT inh, KCNH2 3.1 inh)
COc1ccc(CNC(=O)Nc2ccc([N+](=O)[O-])cc2)cc1	none (no result: TRPV1 PAM, TRPV1 ag)
CCCCC(CC)C(=O)Nc1cc(C(=O)NCCC)ccc1N1CCC2(CC1)CC(c1cccc(Br)c1)=NO2 (stereo unspecified)	KCNH2 WT inh -84, KCNH2 3.1 inh inconclusive
